The target in assay [1] is T1, Aurora kinase A (Homo sapiens) (UniProt O14965).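 Also: values are mean percent inhibition.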
T1 sequence (whole entry): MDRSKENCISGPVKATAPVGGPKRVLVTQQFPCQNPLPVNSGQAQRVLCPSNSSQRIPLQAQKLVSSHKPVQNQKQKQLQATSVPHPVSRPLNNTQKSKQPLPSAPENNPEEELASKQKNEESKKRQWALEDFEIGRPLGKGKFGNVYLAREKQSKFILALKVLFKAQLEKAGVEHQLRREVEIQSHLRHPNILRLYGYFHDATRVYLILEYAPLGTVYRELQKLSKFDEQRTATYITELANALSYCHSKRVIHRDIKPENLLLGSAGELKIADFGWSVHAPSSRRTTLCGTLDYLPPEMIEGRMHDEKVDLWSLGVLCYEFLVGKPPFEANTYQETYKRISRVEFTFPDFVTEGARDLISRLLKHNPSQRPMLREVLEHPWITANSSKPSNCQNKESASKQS
To be noted: at 1 µM.

Assay [2] concerns the target Aurora kinase B (Homo sapiens) (UniProt Q96GD4). As to conditions: at 0.1 µM.
For assay [3] the target is unchanged. As to conditions: at 1 µM.
For assay [4], the target named is T2, Aurora kinase C (Homo sapiens) (UniProt Q9UQB9).
T2 sequence (whole entry): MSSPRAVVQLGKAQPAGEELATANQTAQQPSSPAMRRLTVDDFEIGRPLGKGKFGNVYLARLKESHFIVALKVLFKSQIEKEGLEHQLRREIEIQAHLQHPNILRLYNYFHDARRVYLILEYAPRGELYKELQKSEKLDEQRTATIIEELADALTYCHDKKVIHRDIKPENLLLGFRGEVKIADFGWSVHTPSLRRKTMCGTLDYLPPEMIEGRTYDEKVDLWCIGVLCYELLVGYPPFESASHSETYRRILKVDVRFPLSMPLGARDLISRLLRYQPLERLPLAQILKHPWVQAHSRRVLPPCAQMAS
As to conditions: at 0.1 µM.

Assay [5] addresses T2, Aurora kinase C (Homo sapiens). To be noted: at 1 µM.
Assay [6] addresses Serine/threonine-protein kinase 10 (Homo sapiens) (UniProt O94804). As to conditions: at 0.1 µM.
For assay [7] the target is unchanged. As to conditions: at 1 µM.
Assay [8] concerns the target T3, Mitogen-activated protein kinase kinase kinase kinase 2 (Homo sapiens) (UniProt Q12851).
T3 sequence (whole entry): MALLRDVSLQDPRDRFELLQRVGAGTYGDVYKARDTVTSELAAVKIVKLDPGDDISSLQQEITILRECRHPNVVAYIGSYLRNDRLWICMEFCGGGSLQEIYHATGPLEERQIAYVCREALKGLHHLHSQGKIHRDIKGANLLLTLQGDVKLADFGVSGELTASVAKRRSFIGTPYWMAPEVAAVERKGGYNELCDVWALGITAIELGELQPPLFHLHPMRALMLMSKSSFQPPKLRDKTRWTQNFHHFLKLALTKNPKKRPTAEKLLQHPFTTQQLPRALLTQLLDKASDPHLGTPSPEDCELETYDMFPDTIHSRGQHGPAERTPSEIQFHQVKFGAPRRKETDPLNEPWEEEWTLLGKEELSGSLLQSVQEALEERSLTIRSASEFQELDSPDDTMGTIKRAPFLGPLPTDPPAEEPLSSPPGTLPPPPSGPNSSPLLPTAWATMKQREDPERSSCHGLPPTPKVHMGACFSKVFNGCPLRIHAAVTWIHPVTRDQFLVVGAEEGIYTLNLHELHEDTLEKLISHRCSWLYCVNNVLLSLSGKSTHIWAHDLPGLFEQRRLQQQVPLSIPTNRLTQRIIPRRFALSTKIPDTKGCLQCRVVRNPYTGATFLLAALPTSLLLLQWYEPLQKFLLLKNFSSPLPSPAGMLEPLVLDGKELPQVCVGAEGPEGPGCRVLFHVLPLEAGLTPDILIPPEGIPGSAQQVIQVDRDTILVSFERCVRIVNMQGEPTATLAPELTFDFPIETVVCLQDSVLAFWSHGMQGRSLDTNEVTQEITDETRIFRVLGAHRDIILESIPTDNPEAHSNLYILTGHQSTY
As to conditions: at 0.1 µM.

Assay [9] concerns the target T3, Mitogen-activated protein kinase kinase kinase kinase 2 (Homo sapiens). To be noted: at 1 µM.
The target of assay [10] is Mitogen-activated protein kinase kinase kinase kinase 4 (Homo sapiens) (UniProt O95819). To be noted: at 0.1 µM.
Sequence of Mitogen-activated protein kinase kinase kinase kinase 4 (Homo sapiens) (O95819 2-1239 limits assumed): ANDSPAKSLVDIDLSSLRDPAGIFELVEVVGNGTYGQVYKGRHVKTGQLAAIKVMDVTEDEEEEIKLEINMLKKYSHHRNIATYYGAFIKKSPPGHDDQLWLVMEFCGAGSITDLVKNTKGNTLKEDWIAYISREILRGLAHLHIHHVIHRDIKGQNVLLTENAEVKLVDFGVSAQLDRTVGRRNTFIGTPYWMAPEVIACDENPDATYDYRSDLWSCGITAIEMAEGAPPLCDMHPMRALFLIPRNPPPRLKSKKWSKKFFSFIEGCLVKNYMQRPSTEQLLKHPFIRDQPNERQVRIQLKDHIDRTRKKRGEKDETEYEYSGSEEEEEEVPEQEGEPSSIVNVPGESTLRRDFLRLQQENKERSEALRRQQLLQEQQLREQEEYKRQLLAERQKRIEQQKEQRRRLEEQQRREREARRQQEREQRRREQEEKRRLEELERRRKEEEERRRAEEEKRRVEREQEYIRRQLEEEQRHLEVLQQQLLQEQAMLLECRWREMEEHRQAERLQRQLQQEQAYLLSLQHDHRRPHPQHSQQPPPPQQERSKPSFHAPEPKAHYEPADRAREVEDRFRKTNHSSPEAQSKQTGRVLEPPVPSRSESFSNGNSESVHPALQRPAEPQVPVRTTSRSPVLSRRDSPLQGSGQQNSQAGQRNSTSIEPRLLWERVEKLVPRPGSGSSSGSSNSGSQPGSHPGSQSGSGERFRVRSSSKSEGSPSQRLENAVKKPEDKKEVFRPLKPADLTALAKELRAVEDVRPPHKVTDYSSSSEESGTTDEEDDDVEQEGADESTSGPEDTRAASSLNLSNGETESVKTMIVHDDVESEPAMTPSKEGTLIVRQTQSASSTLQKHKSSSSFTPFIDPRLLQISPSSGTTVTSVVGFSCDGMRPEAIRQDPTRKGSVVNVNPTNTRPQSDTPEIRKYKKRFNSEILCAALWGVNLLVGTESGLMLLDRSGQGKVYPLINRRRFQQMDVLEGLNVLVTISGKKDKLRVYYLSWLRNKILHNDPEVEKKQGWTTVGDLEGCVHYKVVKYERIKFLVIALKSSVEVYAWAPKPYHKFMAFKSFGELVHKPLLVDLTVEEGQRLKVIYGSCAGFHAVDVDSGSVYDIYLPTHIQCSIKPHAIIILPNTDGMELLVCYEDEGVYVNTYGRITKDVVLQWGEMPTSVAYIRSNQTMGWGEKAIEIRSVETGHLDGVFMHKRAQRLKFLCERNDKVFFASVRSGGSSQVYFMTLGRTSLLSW
For assay [11] the target is unchanged. To be noted: at 1 µM.
Assay [12] deals with Dual specificity mitogen-activated protein kinase kinase 1 (Homo sapiens) (UniProt Q02750). As to conditions: at 0.1 µM.
Sequence of Dual specificity mitogen-activated protein kinase kinase 1 (Homo sapiens) (Q02750 whole entry): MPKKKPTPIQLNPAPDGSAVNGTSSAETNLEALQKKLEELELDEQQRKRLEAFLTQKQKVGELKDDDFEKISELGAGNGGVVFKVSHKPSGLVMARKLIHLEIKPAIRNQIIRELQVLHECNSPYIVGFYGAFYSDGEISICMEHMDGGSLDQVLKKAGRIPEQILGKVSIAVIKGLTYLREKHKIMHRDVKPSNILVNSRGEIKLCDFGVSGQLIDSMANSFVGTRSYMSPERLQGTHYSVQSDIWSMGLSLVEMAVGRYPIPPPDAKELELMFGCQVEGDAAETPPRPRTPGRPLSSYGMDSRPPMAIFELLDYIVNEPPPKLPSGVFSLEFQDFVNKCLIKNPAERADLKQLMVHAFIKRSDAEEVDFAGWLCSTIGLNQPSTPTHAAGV
For assay [13] the target is unchanged. To be noted: at 1 µM.
In assay [14] the target is Misshapen-like kinase 1 (Homo sapiens) (UniProt Q8N4C8). To be noted: at 0.1 µM.
Sequence of Misshapen-like kinase 1 (Homo sapiens) (Q8N4C8 whole entry, looked up): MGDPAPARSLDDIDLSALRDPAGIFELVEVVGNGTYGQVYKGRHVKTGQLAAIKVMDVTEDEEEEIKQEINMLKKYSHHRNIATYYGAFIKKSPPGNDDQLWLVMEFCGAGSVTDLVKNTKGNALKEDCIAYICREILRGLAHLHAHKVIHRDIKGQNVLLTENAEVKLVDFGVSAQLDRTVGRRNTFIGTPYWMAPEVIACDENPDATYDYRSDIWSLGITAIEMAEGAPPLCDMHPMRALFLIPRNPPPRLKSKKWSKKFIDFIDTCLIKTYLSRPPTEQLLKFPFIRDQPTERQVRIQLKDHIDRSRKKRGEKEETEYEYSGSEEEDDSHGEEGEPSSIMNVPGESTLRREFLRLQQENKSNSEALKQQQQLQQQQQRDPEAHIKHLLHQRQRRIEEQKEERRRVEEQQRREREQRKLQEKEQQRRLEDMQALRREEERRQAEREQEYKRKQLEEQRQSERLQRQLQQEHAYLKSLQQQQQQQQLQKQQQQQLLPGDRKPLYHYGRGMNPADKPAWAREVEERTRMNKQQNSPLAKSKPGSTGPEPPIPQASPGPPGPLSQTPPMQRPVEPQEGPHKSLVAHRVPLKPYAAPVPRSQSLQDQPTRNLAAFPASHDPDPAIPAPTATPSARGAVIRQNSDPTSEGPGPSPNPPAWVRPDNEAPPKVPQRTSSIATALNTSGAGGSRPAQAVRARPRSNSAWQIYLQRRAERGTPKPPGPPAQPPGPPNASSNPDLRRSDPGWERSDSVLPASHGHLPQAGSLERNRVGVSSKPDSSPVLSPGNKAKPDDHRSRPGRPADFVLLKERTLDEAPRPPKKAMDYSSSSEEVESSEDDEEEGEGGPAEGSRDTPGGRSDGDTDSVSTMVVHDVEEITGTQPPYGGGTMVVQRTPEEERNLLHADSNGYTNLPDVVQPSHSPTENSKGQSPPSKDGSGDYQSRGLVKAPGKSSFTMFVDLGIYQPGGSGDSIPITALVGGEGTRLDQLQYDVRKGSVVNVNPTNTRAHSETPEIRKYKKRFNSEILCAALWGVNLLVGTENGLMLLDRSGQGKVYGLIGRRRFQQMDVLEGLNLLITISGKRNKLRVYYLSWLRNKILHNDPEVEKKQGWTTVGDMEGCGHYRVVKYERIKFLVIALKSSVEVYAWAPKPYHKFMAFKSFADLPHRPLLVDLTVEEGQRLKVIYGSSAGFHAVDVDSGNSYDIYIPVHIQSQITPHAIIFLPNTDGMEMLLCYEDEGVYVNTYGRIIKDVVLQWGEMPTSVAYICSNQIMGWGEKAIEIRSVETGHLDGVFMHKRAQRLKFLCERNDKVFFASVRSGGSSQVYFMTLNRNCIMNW
Assay [15] has the same target. As to conditions: at 1 µM.
Assay [16] has as its target T4, Serine/threonine-protein kinase 4 (Homo sapiens) (UniProt Q13043).
T4 sequence (whole entry): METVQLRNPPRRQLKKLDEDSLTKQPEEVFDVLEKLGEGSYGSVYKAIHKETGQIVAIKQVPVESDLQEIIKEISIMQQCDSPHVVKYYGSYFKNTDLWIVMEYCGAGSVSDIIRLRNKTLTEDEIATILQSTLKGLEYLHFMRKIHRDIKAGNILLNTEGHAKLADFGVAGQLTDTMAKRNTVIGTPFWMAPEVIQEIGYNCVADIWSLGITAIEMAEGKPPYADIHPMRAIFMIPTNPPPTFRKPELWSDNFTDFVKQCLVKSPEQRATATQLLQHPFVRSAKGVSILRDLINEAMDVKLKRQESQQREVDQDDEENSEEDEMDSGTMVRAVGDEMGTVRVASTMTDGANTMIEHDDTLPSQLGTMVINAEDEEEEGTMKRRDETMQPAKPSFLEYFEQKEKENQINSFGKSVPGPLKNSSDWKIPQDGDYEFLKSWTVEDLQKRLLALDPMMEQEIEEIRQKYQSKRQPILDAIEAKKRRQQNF
As to conditions: at 0.1 µM.

In assay [17] the target is T4, Serine/threonine-protein kinase 4 (Homo sapiens). To be noted: at 1 µM.
Assay [18] deals with T5, Serine/threonine-protein kinase 3 (Homo sapiens) (UniProt Q13188).
T5 sequence (whole entry): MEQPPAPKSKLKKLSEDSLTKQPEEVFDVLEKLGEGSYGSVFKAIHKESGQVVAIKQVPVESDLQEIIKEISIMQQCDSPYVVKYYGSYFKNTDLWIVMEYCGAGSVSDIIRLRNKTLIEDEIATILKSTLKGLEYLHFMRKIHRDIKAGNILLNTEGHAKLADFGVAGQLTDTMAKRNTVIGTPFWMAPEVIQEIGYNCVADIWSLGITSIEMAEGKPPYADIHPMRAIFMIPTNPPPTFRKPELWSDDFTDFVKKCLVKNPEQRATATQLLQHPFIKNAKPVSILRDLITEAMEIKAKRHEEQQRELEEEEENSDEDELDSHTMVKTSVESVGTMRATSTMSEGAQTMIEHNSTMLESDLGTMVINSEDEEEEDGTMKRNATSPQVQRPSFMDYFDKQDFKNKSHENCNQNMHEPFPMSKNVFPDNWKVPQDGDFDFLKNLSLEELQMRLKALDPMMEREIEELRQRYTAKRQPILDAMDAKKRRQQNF
To be noted: at 0.1 µM.

The target in assay [19] is T5, Serine/threonine-protein kinase 3 (Homo sapiens). As to conditions: at 1 µM.
In assay [20] the target is Serine/threonine-protein kinase 26 (Homo sapiens) (UniProt Q9P289). As to conditions: at 0.1 µM.
Sequence of Serine/threonine-protein kinase 26 (Homo sapiens) (Q9P289 2-416 limits assumed): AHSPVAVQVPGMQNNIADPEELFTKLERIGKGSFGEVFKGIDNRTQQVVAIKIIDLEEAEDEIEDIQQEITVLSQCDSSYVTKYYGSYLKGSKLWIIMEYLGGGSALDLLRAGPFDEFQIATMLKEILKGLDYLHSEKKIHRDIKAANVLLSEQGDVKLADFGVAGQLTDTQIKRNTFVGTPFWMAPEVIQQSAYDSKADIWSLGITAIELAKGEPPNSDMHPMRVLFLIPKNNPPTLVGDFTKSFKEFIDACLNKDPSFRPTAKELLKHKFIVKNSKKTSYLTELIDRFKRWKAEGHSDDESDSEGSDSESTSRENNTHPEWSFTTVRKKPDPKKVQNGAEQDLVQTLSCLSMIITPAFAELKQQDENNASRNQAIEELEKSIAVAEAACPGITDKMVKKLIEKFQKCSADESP

Sequence of Serine/threonine-protein kinase 10 (Homo sapiens) (O94804 whole entry, looked up): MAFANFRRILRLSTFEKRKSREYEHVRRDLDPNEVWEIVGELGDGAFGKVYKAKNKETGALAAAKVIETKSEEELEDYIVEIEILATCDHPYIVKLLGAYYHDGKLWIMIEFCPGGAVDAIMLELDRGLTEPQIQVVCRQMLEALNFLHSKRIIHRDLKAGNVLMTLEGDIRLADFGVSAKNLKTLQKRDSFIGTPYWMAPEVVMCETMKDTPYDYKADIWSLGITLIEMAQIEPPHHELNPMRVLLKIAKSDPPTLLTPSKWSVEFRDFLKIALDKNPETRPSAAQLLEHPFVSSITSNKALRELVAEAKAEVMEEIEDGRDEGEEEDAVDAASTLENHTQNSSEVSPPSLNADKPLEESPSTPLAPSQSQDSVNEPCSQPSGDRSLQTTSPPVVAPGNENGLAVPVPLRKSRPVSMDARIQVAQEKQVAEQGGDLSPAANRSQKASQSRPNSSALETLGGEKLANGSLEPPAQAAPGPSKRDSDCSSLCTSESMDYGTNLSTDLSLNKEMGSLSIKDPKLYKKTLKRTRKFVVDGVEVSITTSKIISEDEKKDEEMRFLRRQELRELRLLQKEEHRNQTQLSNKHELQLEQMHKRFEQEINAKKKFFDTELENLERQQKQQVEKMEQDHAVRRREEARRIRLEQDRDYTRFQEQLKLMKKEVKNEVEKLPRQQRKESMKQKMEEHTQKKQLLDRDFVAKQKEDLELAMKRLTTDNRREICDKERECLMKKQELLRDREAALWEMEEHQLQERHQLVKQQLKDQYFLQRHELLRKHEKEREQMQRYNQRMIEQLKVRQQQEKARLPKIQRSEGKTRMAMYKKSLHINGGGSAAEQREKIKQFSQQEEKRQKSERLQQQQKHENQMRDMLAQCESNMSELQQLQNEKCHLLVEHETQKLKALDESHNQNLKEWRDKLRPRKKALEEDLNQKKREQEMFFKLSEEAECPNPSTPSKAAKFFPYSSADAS
Sequence of Aurora kinase B (Homo sapiens) (Q96GD4 whole entry): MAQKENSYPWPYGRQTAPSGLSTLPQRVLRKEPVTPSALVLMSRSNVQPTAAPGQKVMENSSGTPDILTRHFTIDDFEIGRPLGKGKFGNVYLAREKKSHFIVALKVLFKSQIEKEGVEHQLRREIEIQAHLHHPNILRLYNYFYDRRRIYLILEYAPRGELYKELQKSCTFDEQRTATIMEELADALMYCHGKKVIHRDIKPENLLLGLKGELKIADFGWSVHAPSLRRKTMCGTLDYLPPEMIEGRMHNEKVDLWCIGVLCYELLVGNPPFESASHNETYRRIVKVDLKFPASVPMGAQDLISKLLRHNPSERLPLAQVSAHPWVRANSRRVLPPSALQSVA

The inhibition is the relative decrease from the control value, in per cent. In the case of `COc1cc2ncn(-c3cc(OCc4ccccc4C(F)(F)F)c(C(N)=O)s3)c2cc1OC`, the inhibition came to 13.7% in [1]; 3.06% in assay [2]; 26.6% in assay [3]; 4.2% in assay [4]; 35.9% in assay [5]; 76% in [6]. The inhibition is 88.3% in assay [7]; 4.53% in [8]; 18.1% in [9]; 5.97% in assay [10]; 30.1% in assay [11]; 2.39% in assay [12]. In addition, the inhibition in assay [13] was determined as 2.9%; in assay [14], 7.46%; in assay [15] it was 25.5%; in assay [16] it was 14.3%; in [17] it was 55.5%; in [18], 15.2%. Also, the results for the inhibition in assay [19] and in assay [20] were 52.8% and -4.21%, respectively.
As for `O=C1NC(=O)C(c2ccc(Cl)cc2)=C1Nc1ccc(Cl)c(C(=O)O)c1`, the inhibition in [1] is 4.76%; in [2], -0.14%; in assay [3], 2.81%; in assay [4] it was -1.78%; in [5], -3.59%; in assay [6], -1.94%. Besides, the inhibition in assay [7] is -1.03%; in assay [8] it was 0.42%; in assay [9], 2.85%; in assay [10], -1.56%; in assay [11], 0.73%; in [12], -2.44%. Moreover, the inhibition in assay [13] is -3.36%; in assay [14], -0.82%; in assay [15], -0.69%; in assay [16], -1.86%; in [17], -3.6%; in [18] it was -2.71%. Besides, the inhibition was -2.5% in assay [19] and -0.06% in assay [20].
For the compound `Fc1cccc(COc2ccc(Nc3ncnc4sc(-c5cccs5)cc34)cc2Cl)c1`, the inhibition in assay [1] turned out to be 2.05%; in assay [2], 1.14%; in assay [3] it was 6.42%; in assay [4], 1.7%; in assay [5], 7.89%; in assay [6], 2.84%. The inhibition in assay [7] was 4.63%; in assay [8], -0.64%; in assay [9] it was 1.65%; in assay [10], 1.29%; in assay [11], 6.34%; in assay [12] it was 2.3%. Moreover, the inhibition in [13] was 4%; in [14] it was 1.45%; in [15] it was 2.51%; in assay [16], 0.07%; in assay [17], 0.3%; in [18] it was -1.67%. The inhibition in assay [19] was -0.19%; in assay [20] it was -0.02%.
Take `COc1ccc2cc(-c3c(-c4ccncc4)nc(-c4ccc([S+](C)[O-])cc4)n3C)ccc2c1` (stereo not given): the inhibition in assay [1] came to 9.25%; in [2], 4.15%; in assay [3], 11%; in [4] it was 2.18%; in assay [5], 15.4%; in assay [6] it was 36%. Further, the inhibition was determined as 78.4% in assay [7]; 0.6% in [8]; 0.64% in assay [9]; 2.59% in assay [10]; 8.42% in [11]; 4.05% in assay [12]. Also, the inhibition came out at 3.39% in [13]; 3.38% in [14]; 9.34% in [15]; 4.01% in [16]; 4.79% in assay [17]; 6.01% in [18]. In addition, the inhibition in [19] was 8.09%; in assay [20] it was -0.63%.
As for `CCN1CCC(CC(=O)Nc2n[nH]c3nc(-c4cccs4)c(Br)cc23)CC1`, the inhibition in assay [1] is 0.27%; in assay [2] it was -0.51%; in assay [3], 3.7%; in assay [4] it was -1.4%; in assay [5], -3.08%; in assay [6] it was -1.57%. Also, the inhibition in [7] was 1.93%; in [8] it was 0.32%; in assay [9], 2.2%; in assay [10] it was 0.23%; in assay [11], 9.82%; in assay [12] it was -3.83%. The inhibition in assay [13] was -4.66%; in assay [14], -1.72%; in assay [15], 5.84%; in assay [16] it was -4.72%; in assay [17] it was -4.38%; in assay [18], -4.72%. For the same compound, the inhibition in [19] was -2.74%; in assay [20] it was 2.05%.
With `COc1cc2ncn(-c3cc(OCc4ccccc4Cl)c(C(N)=O)s3)c2cc1OC`, the inhibition in assay [1] came out at 23.5%; in [2] it was 4.78%; in assay [3], 29.9%; in assay [4], 2.35%; in [5] it was 40.5%; in assay [6], 67.3%. Also, the inhibition in assay [7] was 99%; in assay [8], 7%; in assay [9], 30.8%; in [10], 13.9%; in [11] it was 56.6%; in [12] it was 2.14%. Also, the inhibition worked out at 2.16% in assay [13]; 10.9% in [14]; 51% in [15]; 7.11% in assay [16]; 46.2% in [17]; 6.18% in [18]. The inhibition came to 42.4% in assay [19] and 0.45% in assay [20].
For `COc1cccc(-n2ncc3c(N/N=C/c4cccc(F)c4)ncnc32)c1`, the inhibition in [1] is 16.9%; in [2], -1%; in assay [3], 7.83%; in assay [4], -2.12%; in [5] it was 1.75%; in assay [6], 3.91%. For the same compound, the inhibition in assay [7] turned out to be 11.8%; in assay [8], 1.55%; in [9], 4.59%; in [10], 7.45%; in assay [11], 35%; in assay [12], 3.46%. Further, the inhibition in assay [13] was determined as 3.27%; in assay [14], 7.28%; in [15] it was 25.8%; in assay [16] it was 3.89%; in assay [17], 8.39%; in [18], 2.89%. The inhibition in [19] was 6.96%; in [20], -0.8%.

Values taken from ChEMBL document CHEMBL1961873, “Compounds: GSK PKIS; Assays: Nanosyn kinase panel” (2012).
